# SIRT5 inh: SIRT5 desuccinylase inhibitors, primary screen, biochemical, fluorescence imaging, single point, set 5. NAD-dependent protein deacylase sirtuin-5, mitochondrial (Homo sapiens), Q9NXA8. Purified SirT5, succinyl-peptide AMC, trypsin-coupled fluorescence. inhibition, % at 15 µM. 330,000 compounds, 1.1% hits; in the data active means inhibition above about 15%
# FGF22 binding: binders of human FGF22 protein, primary screen, FGF22 synaptogenesis inhibitor project, biophysical, thermal shift, single point | Fibroblast growth factor 22 (Homo sapiens), Q9HCT0 | recombinant FGF22 thermal shift, SYPRO orange fluorescence; percent of sucrose octasulfate shift, DMSO zero | activity (Tm shift, normalised), % at 9.99 µM | 340,000 compounds, 1.5% hits;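 active means mean Tm shift, scaled 0 neutral to 100 positive control, at about 1.3% or above, every replicate too, limit read from the data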
# INS-1E GSIS act: GLuc luminescence reporter in INS-1E cells, primary screen for activators of glucose-dependent secretion of insulin | INS-1E GLuc reporter insulin secretion, 2-3 h | activation, % at 16.6 µM | 370,000 compounds, 0.61% hits | AID 743287, 2014;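 active means lowest replicate activation of at least 40%, so every replicate reaches that level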
# CASP6 VEID inh: human caspase-6 inhibitors, primary screen, biochemical, VEID-R110 fluorescence, single point, set 2; purified caspase-6, Z-VEID-R110 cleavage fluorescence; inhibition, % at 12.5 µM; 350,000 compounds, 0.53% hits;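 active means mean inhibition across replicates at least about 35%, with every replicate also reaching that limit, limit read from the data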
# ERAP1 HTS inh: human ERAP1 aminopeptidase inhibitors, primary screen, biochemical, single point, plate reader. AID 652197, 2013. 340,000 compounds, 0.15% hits. Endoplasmic reticulum aminopeptidase 1 (Homo sapiens), Q9NZ08. recombinant ERAP1, Leu-AMC fluorescence, 60 min. inhibition, % at 10.7 µM;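 active means mean replicate inhibition of at least 30%, or all replicates individually reaching that 30% level; inactive means mean below 30% and not every replicate reaching it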
# Target sequence (Q9NZ08 whole entry, looked up): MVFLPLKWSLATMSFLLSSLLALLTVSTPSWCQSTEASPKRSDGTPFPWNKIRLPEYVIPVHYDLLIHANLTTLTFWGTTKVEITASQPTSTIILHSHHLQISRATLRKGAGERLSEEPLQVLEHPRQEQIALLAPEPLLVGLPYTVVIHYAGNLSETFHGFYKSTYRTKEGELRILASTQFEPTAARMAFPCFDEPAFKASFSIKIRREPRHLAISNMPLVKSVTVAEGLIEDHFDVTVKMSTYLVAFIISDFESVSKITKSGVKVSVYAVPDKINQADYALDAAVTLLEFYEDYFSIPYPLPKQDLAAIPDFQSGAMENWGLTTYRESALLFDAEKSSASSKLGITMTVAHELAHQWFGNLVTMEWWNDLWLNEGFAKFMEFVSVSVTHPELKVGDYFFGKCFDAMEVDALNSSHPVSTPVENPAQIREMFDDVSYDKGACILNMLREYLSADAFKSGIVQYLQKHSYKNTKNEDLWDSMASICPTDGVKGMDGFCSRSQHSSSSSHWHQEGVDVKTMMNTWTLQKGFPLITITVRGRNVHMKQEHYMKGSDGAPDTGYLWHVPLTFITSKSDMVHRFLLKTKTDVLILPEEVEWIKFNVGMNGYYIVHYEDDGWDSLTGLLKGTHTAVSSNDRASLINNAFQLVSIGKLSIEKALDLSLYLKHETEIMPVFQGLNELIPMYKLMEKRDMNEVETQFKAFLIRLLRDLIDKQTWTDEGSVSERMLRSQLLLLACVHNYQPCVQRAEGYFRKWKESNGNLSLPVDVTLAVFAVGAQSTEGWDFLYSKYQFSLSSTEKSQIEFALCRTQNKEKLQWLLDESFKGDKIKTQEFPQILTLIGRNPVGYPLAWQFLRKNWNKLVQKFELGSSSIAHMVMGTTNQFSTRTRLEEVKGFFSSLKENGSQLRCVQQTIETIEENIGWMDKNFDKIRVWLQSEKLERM
# Hits are given with their value; i = inactive; nt = no result given. Shown are actives, neighbours in structure and some others; about 3.3% of the full set was active somewhere.
SMILES,SIRT5 inh,FGF22 binding,INS-1E GSIS act,CASP6 VEID inh,ERAP1 HTS inh
CC(C)CC#Cc1ccc2c(c1)O[C@@H](CN(C)C(=O)C1CCCCC1)[C@H](C)CN([C@@H](C)CO)S2(=O)=O,17,i,i,i,i
O=C(C1CCCC1)N1CC2(C1)[C@@H](c1ccccc1)[C@@H](CO)N2Cc1cncnc1,i,nt,i,i,i
O=C(C1CC1)N1CC(=O)N2[C@H](CO)[C@@H](c3ccc(C#CC4CCCC4)cc3)[C@H]2C1,i,nt,i,i,i
COc1cccc(S(=O)(=O)Nc2ccc3c(c2)C(=O)N(C)[C@H]2CC[C@@H](CC(=O)O)O[C@@H]2CO3)c1,nt,i,i,nt,nt
CC(Sc1nnc(-c2cccnc2)n1C)C(=O)N1CCOCC1 (stereo unspecified),i,i,i,i,30.5
O=C(COC(=O)Cc1ccc(F)cc1)NCc1ccco1,i,i,i,i,i
Cc1ccc2nc(N/N=C/c3ccccc3C#N)nc(-c3ccccc3)c2c1,i,i,48.3,i,i
Cc1ccc(S(=O)(=O)N[C@@H]2CC[C@H](CCn3cc(C(C)C)nn3)O[C@H]2CO)cc1,i,i,i,i,i
O=C(COc1ccc2c3c(c(=O)oc2c1)CCC3)N1CCCC1,i,i,i,i,i
O=C(NC(=S)NC1CCSC1=O)c1ccccc1 (stereo unspecified),i,i,i,i,i
CNC(=O)/C(C#N)=C/c1ccc(-c2ccccc2[N+](=O)[O-])o1,i,i,i,i,i
CS(=O)(=O)Nc1ccc(C2=NN(C(=O)c3ccccc3)C(c3cccs3)C2)cc1 (stereo unspecified),i,i,i,i,i
CC1=C(C(=O)N2CCOCC2)CC(CC(=O)NC2CC2)C(=O)N1CCC1=CCCCC1 (stereo unspecified),17,i,i,i,nt
O=C(/C=C/c1ccc(Cl)c([N+](=O)[O-])c1)Nc1cccc(NC(=O)c2ccco2)c1,i,45,i,i,i
CC(=O)c1cccc(N2C(=O)Nc3ccccc3N2O)c1,i,43,i,i,i
O=C(CC1S/C(=N/N=C/c2cccs2)NC1=O)Nc1ccc(Cl)cc1 (stereo unspecified),i,i,i,i,i
C=C[C@@H](CO)NS(=O)(=O)c1ccc(Br)cc1,i,i,nt,i,i
COc1ccc(C=NNC(=S)Nc2ccc(F)cc2)cc1OC,nt,64.8,i,i,i
CCOC(=O)N1CCN(C(=O)CSc2ccc3nnc(-c4ccccn4)n3n2)CC1,16,i,i,i,i
O=C(Nc1ccc(Cl)c(Cl)c1)N[C@H]1CC[C@@H](CCn2cc(C3CC3)nn2)O[C@@H]1CO,i,i,i,i,i
Cn1c(C2=C(O)CN(c3ccccc3)C2=N)nc2ccccc21,i,44,i,i,i
O=[N+]([O-])c1ccc2c(c1)-c1ccccc1C2O (stereo unspecified),i,i,i,i,39
C[C@@H]1CN([C@H](C)CO)C(=O)c2ccccc2-c2ccccc2CO[C@@H]1CN(C)Cc1cccc(C(F)(F)F)c1,i,i,i,i,i
Cc1noc(C)c1NC(=O)Nc1ccc2c(c1)CC(=O)N([C@H](C)CO)C[C@H](C)[C@H](CN(C)C(=O)Nc1c(C)noc1C)O2,i,i,i,nt,i
CCOc1ccc(CCNC(=O)COC(=O)c2nccnc2N)cc1OCC,i,i,51.3,i,i
SMILES,SIRT5 inh,FGF22 binding,INS-1E GSIS act,CASP6 VEID inh,ERAP1 HTS inh
CCC(=O)Nc1cc(C(=O)O)ccc1Sc1ccc(C)cc1,i,i,i,i,i
Cc1noc(C)c1NC(=O)N(C)C[C@H]1Oc2ccc(NC(=O)NC3CCCCC3)cc2CC(=O)N([C@@H](C)CO)C[C@H]1C,i,i,i,i,i
COc1ccccc1S(=O)(=O)N(C)C[C@H]1Oc2cc(C#CCC3CCCC3)ccc2S(=O)(=O)N([C@@H](C)CO)C[C@@H]1C,19,i,i,i,i
CCN(C[C@H]1N[C@H](CO)[C@H]1c1ccc(-c2cccc(F)c2)cc1)C(=O)COC,i,i,i,i,i
C[C@@H]1CCCCO[C@H](CN(C)C(=O)Nc2ccc(F)cc2)[C@H](C)CN([C@@H](C)CO)C(=O)c2cc(NC(=O)Nc3ccc(C(F)(F)F)cc3)ccc2O1,i,1.3,i,i,i
O=C(CCNC(=O)C1CCN(S(=O)(=O)c2ccccc2)CC1)NCc1cccnc1,nt,43,nt,i,i
C=CCn1c(SCC(=O)Nc2cc(C)on2)nnc1C1COc2ccccc2O1 (stereo unspecified),i,i,nt,i,i
CC(=O)c1ccc(NC(=O)[C@@H]2CCCN2C(=O)OC(C)(C)C)cc1,i,i,i,56,i
C[C@@H]1CCCCO[C@@H](CN(C)C(=O)Nc2cccc3ccccc23)[C@H](C)CN([C@H](C)CO)C(=O)c2cc(NC(=O)CCC(F)(F)F)ccc2O1,nt,i,i,nt,nt
O=C(N/N=C1\C/C(=N\NC(=O)c2ccncc2)c2ccccc21)c1ccncc1,i,i,i,90,i
CC(=O)NC1=NC(=O)/C(=C/c2cc(C)n(-c3ccc(NC(C)=O)cc3)c2C)S1,i,i,i,i,i
COc1cccc(-c2cn(CC[C@H]3CC[C@@H](NS(=O)(=O)Cc4ccccc4)[C@@H](CO)O3)nn2)c1,i,i,i,i,i
Cc1ccc(S(=O)(=O)N2c3ccc(S(N)(=O)=O)cc3CC2C)cc1 (stereo unspecified),i,44,i,i,i
Fc1cccc(Cc2c(-c3cccc(Br)c3)nc3c(Cl)cc(C(F)(F)F)cn23)c1,i,i,i,i,i
O=C(O)/C(=C/c1ccco1)NC(=O)c1ccccc1,i,i,nt,37.4,i
Cc1cccc(NS(=O)(=O)c2ccc3c(c2)NC(=O)CC(=O)N3)c1,i,i,i,i,i
NNc1nc(-c2ccccc2)c2ccccc2n1,i,i,44,i,nt

# Bioassay records as filed in PubChem.
